Gli-Sufu block: Gli-Sufu pathway antagonism. actives 0.74% (n = 340,000). Sufu-KO-LIGHT fibroblasts, Gli luciferase reporter luminescence. inhibition, % at 5 µM;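 active = inhibition above about 55%, limit read from the data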;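 also: 0% = DMSO-treated cells and 100% = wells with medium but no cells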
697 NFkB inh: lowers PMA/ionomycin-induced NF-kB signal in 697 B cells; 697 B-cell NF-kB luciferase reporter, 16 h; inhibition, % at 4 µM; actives 0.33% (n = 330,000); in the data active = inhibition above about 35%
Mdm2-MdmX inh: inhibitors of human Mdm2/MdmX interaction. AID 485346. actives 3% (n = 330,000). SaOS-2 split-luciferase Mdm2/MdmX complementation, luminescence. inhibition, % at 8 µM;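 active = inhibition of at least 50% at 8 µM in the primary screen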
Target sequence (O15151 whole entry, looked up): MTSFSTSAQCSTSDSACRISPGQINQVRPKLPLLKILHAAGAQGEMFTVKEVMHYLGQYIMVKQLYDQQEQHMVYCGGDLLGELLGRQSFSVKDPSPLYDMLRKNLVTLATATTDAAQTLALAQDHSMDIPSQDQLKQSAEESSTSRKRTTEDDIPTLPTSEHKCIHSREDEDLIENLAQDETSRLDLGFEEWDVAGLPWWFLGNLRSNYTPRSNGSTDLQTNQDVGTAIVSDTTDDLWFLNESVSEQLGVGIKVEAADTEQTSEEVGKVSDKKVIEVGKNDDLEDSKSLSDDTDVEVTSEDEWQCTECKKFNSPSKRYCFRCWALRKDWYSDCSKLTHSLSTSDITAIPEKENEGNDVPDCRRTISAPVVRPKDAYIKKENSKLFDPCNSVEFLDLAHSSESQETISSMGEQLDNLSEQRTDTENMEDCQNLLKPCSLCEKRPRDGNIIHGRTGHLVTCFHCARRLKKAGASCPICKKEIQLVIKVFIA
Target sequence (Q00987 whole entry, looked up): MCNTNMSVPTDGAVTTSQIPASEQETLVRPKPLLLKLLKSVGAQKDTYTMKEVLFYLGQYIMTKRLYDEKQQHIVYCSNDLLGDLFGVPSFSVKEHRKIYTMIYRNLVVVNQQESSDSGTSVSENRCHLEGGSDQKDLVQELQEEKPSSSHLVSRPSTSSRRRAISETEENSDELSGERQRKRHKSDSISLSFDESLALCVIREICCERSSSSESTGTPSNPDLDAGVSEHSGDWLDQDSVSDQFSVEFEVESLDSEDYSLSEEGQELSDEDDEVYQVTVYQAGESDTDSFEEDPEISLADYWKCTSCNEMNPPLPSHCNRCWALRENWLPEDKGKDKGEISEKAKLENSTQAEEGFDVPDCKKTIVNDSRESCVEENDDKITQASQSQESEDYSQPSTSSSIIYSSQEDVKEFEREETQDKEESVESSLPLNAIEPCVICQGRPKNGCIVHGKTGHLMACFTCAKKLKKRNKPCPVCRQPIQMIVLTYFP
Jurkat NFkB inh: lowers PMA/ionomycin-induced NF-kB signal in Jurkat cells; PMA/ionomycin-induced NF-kB luciferase reporter, luminescence; inhibition, % at 4 µM; actives 0.53% (n = 330,000); AID 435003; in the data active = inhibition above about 50%
Beta apoptosis: beta cell apoptosis inhibition. protection from apoptosis, % (no concentration beside the values). actives 0.8% (n = 300,000). INS-1E cytokine-induced death, ATP luminescence, 48 h; percent of positive-control rescue, neutral wells zero;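 active = Every replicate reaches about 75%, or at least half do and their mean reaches it too, limit read from the data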;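 also: 0% = cytokine-treated negative control wells and 100% = positive control rescue; higher means more ATP so stronger rescue from cytokine killing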
Gli antag conf: confirmation of Gli-SUFU pathway antagonists; shares compounds with Gli-Sufu block; Sufu-KO-LIGHT cells, Gli luciferase reporter, luminescence; inhibition, % at 5 µM; actives 40% (n = 2,500); AID 602428;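 active = mean inhibition at 5 µM reaching about 45%, limit read from the data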;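 also: plate controls were DMSO-treated cells for no effect and wells lacking cells for full effect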
Gli cytotox: cytotoxicity counter-screen for Gli-SUFU antagonists | shares compounds with Gli-Sufu block | Sufu-KO-LIGHT cells cytotoxicity, ATP luminescence | actives 32% (n = 2,500) | cytotoxicity, % at 5 µM;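 active = mean cytotoxicity at 5 µM above about 25%, limit read from the data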;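 also: cells exposed to compound overnight for roughly 16 to 18 hours; plate controls were DMSO wells with cells for no effect and medium without cells for full effect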
Wnt3a counter: Wnt3a reporter inhibition counter-screen | AID 651995 | shares compounds with Gli-Sufu block | Wnt-LIGHT cells, Wnt3a-driven luciferase reporter, luminescence | actives 20% (n = 2,500) | inhibition, % at 6.25 µM;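 active = mean inhibition above about 25%, limit read from the data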
The depositor's hits bear a star; / = not tested or not shown. An excerpt weighted towards active compounds, which were near 4% of everything screened.

SMILES	Gli-Sufu block	697 NFkB inh	Mdm2-MdmX inh	Jurkat NFkB inh	Beta apoptosis	Gli antag conf	Gli cytotox	Wnt3a counter
COc1ccc(CNC(=O)COC(=O)c2nc3nc(C)cc(C)n3n2)cc1	-5	7	32	4	-1	/	/	/
Cc1ccc(C(=O)Nc2ncccc2S(=O)(=O)c2ccccc2)cc1	-1	/	/	/	0	/	/	/
Cc1ccc(S(=O)(=O)N[C@H](C(=O)N2CCC(C(=O)N[C@H](C(=O)O)c3ccccc3)CC2)C(C)C)cc1	-1	17	2	1	0	/	/	/
O=C(Cn1ncc(Cl)c(Cl)c1=O)N1CCN(Cc2ccccc2)CC1	1	/	/	/	/	/	/	/
CCOc1ccc(NC(=O)c2ccc3c(c2)CCN3S(C)(=O)=O)cc1	30	6	23	-16	-1	/	/	/
Cc1ccccc1CN(C)C(C)C(=O)Nc1ccccc1F (centres undefined)	9	1	1	-9	11	/	/	/
CCc1[nH]c(=O)c(C#N)c2c1CCCC2	51	18	-7	5	0	17	4	3
CCOc1ccc(NCC(=O)c2ccc(C)cc2)cc1	61*	2	15	3	3	-5	21	-77
O=C(COc1ccc2ccccc2c1)NNC(=O)c1ccccc1	51	-3	-30	5	-5	18	3	6
Cc1cccc(C(=O)Nc2cccc(C(=O)N/N=C/c3ccncc3)c2)c1	1	17	6	3	-10	/	/	/
CC(C)(C)n1nnnc1C(c1ccc(Cl)cc1)N(Cc1cccnc1)Cc1ccco1 (centres undefined)	36	-17	23	1	-1	/	/	/
O=C(c1cccc(S(=O)(=O)N2CCCc3ccccc32)c1)N1CCN(c2ccccc2)CC1	52	13	19	-7	-6	19	10	-37
O=C1CCC(C(=O)N(CCO)Cc2ccccc2)CN1CC1CCCCC1 (centres undefined)	1	-12	17	-5	-4	/	/	/
O=C(COC(=O)c1ccccn1)NC(=O)c1ccccc1	-1	16	-5	-1	1	/	/	/
CC(C)C(NS(=O)(=O)c1cccc2nsnc12)C(=O)NC1CCCCC1C (centres undefined)	58*	8	-11	23	-5	28	4	-9
O=C(N[C@@H]1C/C=C\C[C@@H](CC(=O)N(CCO)Cc2ccccc2)C(=O)NCCOC1=O)OCC1c2ccccc2-c2ccccc21	52	-2	9	-14	18	48*	22	-30
O=C(NNc1nc(=O)c2cccnc2s1)c1ccccc1O	85*	-22	24	-11	41	25	27*	-21
CSc1nnc(C)c(=O)n1COC(=O)/C=C/c1ccc2c(c1)OCO2	0	-5	-22	-10	-3	/	/	/
CC1=C(C(=O)OC(C)C)C(c2ccccc2)NC(=O)N1C (centres undefined)	57*	2	17	5	-7	26	1	-9
COC(=O)CCC(=O)N(C)CC1CCCN(CCc2cccc(C(F)(F)F)c2)C1 (centres undefined)	56*	-3	-3	6	-7	17	7	-23
O=C(c1cn(-c2ccccc2)nc1-c1cccs1)N1CCN(c2ccc(F)cc2)CC1	3	20	18	4	7	/	/	/
Fc1ccc(CO/N=C2\CCCc3nonc32)cc1	-14	-21	-1	-13	-5	/	/	/
CC(C)c1ccc(N(C(=O)CNC(=O)c2ccco2)C(C(=O)NC2CCCC2)c2cccnc2)cc1 (centres undefined)	-7	18	-16	5	0	/	/	/
Cc1ccc(NC(=O)CSc2ccc3c(c2)OCCO3)c(O)c1	73*	0	26	15	5	69*	43*	51*
Cc1ccc(C(=O)N2CCC(Cc3ccccc3)CC2)cc1S(=O)(=O)N1CCOCC1	4	-19	26	20	/	/	/	/
SMILES	Gli-Sufu block	697 NFkB inh	Mdm2-MdmX inh	Jurkat NFkB inh	Beta apoptosis	Gli antag conf	Gli cytotox	Wnt3a counter
Cc1cc2cc(CCNC(=O)c3ccc(Br)o3)c(=O)[nH]c2cc1C	96*	9	13	2	-5	10	3	29*
COc1ccc(-n2nc(C(=O)NCC(=O)NCc3ccccc3OC)c3ccccc3c2=O)cc1	-19	15	37	0	-3	/	/	/
COc1ccc(-c2cn(-c3ccc(Cl)cc3)c3[n+]2CCCCC3)cc1	80*	-18	22	18	100*	78*	31*	20
Cc1onc(-c2ccccc2Cl)c1C(=O)N1CCCC1	46	6	22	0	-6	/	/	/
COc1ccc(NC(=O)c2cc3n(n2)C(C(F)(F)F)CC(c2ccc4c(c2)OCO4)N3)cc1OC (centres undefined)	-4	12	39	4	/	/	/	/
C=Cc1ccc(Cn2c(=O)n(C)c(=O)c3sccc32)cc1	54	-19	21	1	/	35	16	4
Cc1ccc(S(=O)(=O)N2CCN(C(=O)c3ccc(S(=O)(=O)N4CCCC4)cc3)CC2)cc1	57*	-14	-9	4	/	43	22	-13
O=C(COC(=O)CCCSc1nc2ccccc2[nH]1)NC(=O)NC1CCCC1	55	20	-4	20	-2	8	-3	-11
CN(C)S(=O)(=O)Oc1ccsc1C(=O)Nc1ccc(Cl)c(Cl)c1	-12	6	21	-8	-5	/	/	/
O=C(C(=O)c1cc(Br)ccc1O)c1cc(Br)ccc1O	29	/	/	/	/	/	/	/
CC(=O)c1ccccc1NC(=O)CN1C(=O)NC2(CCCCCCC2)C1=O	-23	/	/	/	/	/	/	/
COc1ccccc1NS(=O)(=O)c1ccc2c(c1)CCN2C(=O)CCC(=O)O	55	0	1	-5	-7	17	7	3
O=C(CSc1nnc(Cn2nnc3ccccc32)o1)N(Cc1ccc(Cl)cc1)c1ccccc1	64*	-22	17	22	99*	63*	29*	11
O=C(NCCCN1CCOCC1)c1ccccc1	61*	0	-13	-9	-7	29	13	3
COc1cccc(NC(=S)/C(=C(\[O-])c2cc(C)n(-c3ccccc3F)c2C)[n+]2ccc(N(C)C)cc2)c1	60*	-16	37	-11	3	57*	33*	18
CC(NC(=O)c1cc2ccccc2oc1=O)c1ccccc1 (centres undefined)	-1	-14	9	-16	-6	/	/	/
C[C@H](CO)N1C[C@H](C)[C@@H](CN(C)S(=O)(=O)c2cn(C)cn2)Oc2ccc(NC(=O)Nc3ccccc3)cc2C1=O	96*	7	5	-1	-15	12	3	-47
Nc1nc(F)nc2c1ncn2[C@@H]1O[C@H](CO)[C@@H](O)[C@@H]1O	-4	4	49	8	-6	/	/	/
CC1(C)C(=O)Nc2ccccc2N1C(=O)COC(=O)c1cccnc1	3	4	-8	-17	4	/	/	/
C=CCc1ccc(OCC(O)CN2CCc3ccccc3C2)c(OC)c1 (centres undefined)	14	-17	4	-1	-9	/	/	/
